Laboratory results taken from PubChem BioAssay AID1159580 (chemical genetic matrix, 2015).
In all, about 5,500 compounds went through this assay and about 2,000 (36%) were called active. Inconclusive results (about 18%) are left out. Rule as the data show it: active = normalized growth mostly below about 0.91 (no sharp cut-off); inconclusive = no clear call, values can overlap the other calls; inactive = mostly above about 0.92. Some of the results follow.

Assay: chemical genetic growth profiling, strain panel (AID 1159580);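 also: tested at 20 µM; growth read once vehicle control cultures reached saturation at 30 °C; 1 = growth at the plate median or of vehicle wells; lower values mean less growth of the strain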
Settings: S. cerevisiae deletion strains, growth OD

Measured: normalized growth

Cc1ccc(-c2nn(-c3ccccc3)c(=O)c3ccccc23)cc1C
active: locus YEL061C, strain CIN8, hits give low values 0.908 | locus YHR030C, strain SLT2, hits give low values 0.504 | locus YLR039C, strain RIC1, hits give low values 0.634 | locus YLR085C, strain ARP6, hits give low values 0.736 | locus YLR262C, strain YPT6, hits give low values 0.629 | locus YPR135W, strain CTF4, hits give low values 0.612
inactive: locus YAL013W, strain DEP1, hits give low values 0.953 | locus YBR229C, strain ROT2, hits give low values 0.968 | locus YCL061C, strain MRC1, hits give low values 0.967 | locus YDL101C, strain DUN1, hits give low values 0.957 | locus YDR150W, strain NUM1, hits give low values 0.978 | locus YGR078C, strain PAC10, hits give low values 0.955 | locus YGR229C, strain SMI1, hits give low values 0.984 | locus YHR087W, strain rtc3, hits give low values 0.922 | locus YJL187C, strain SWE1, hits give low values 0.979 | locus YJR043C, strain POL32, hits give low values 0.998 | locus YJR075W, strain HOC1, hits give low values 0.908 | locus YKL190W, strain CNB1, hits give low values 0.977 | locus YLR058C, strain SHM2 (second series), hits give low values 0.967 | locus YML094W, strain GIM5, hits give low values 0.922 | locus YMR219W, strain ESC1, hits give low values 0.962 | locus YMR263W, strain SAP30, hits give low values 0.937 | locus YNL153C, strain GIM3, hits give low values 0.992 | locus YNL298W, strain CLA4 (second series), hits give low values 0.936 | locus YNL322C, strain KRE1, hits give low values 0.964 | locus YNR030W, strain Alg12, hits give low values 0.918 | locus YOL006C, strain TOP1, hits give low values 0.804 | locus YPL055C, strain LGE1, hits give low values 0.928 | locus YPL241C, strain CIN2, hits give low values 0.917
